Screening data as filed in PubChem BioAssay.
hDAT+cocaine: changed human dopamine transporter uptake under cocaine IC80 | Q01959 | LLC-PK1 hDAT cells, [14C]-dopamine uptake with cocaine IC80; actives deviate in either direction | B-score at 10 µM | 110,000 compounds, 1.3% hits | AID 449768;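 active = Z score or B-score, a plate-position-corrected score, falls beyond the plate's 99.7% confidence bounds, in either direction; inactive = both scores lie inside the 99.7% bounds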;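 also: scored against the spread of the other compound wells on the same plate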
Cav3 T inh: human Cav3.2 channel inhibition, primary screen. Cav3.2-expressing cells, Fluo-4 calcium fluorescence FDSS; stronger effect = lower value. B-score at 10 µM. O95180. 100,000 compounds, 4% hits;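 active = single-dose well whose peak fluorescence ratio is a statistical outlier from its plate by either plate-standardised score or position-corrected B-score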
PLAP activator: activates human placental alkaline phosphatase. purified PLAP enzyme, luminescent substrate read-out; stronger effect = higher value. activation fold at 20 µM. 96,000 compounds, 1.2% hits. P05187; in the data active = activation fold above about 2
PostGolgi yeast: growth inhibition of a yeast mutant, post-Golgi transport screen | 98,000 compounds, 0.9% hits | inhibition, % at 10 µM | AID 739 | post-Golgi transport phenotypic cell assay;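 also: yeast cells grown in 1536-well plates; yeast grown about 18 h at 30C before absorbance read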
PostGolgi ctrl: growth of the yeast control strain, post-Golgi counter-screen; efflux-deficient yeast background strain, growth absorbance A615, 16 h; inhibition, % at 10 µM; 98,000 compounds, 5% hits; AID 738
Starred values were filed as active, the others as inactive. Sampled rows, rich in hits. Any-hit rate of the full collection: about 9.6%. Rule as the data show it, unless noted: active = inhibition above about 30%; inactive = the rest.

Screening CN1CCN(c2ccc(NC(=O)c3cccc(OCc4ccccc4)c3)cc2)CC1 returned PLAP activator 1.2, PostGolgi yeast 0 and PostGolgi ctrl 39*.
For CC1(C(=O)O)CCC(C(=O)Nc2ccc(S(N)(=O)=O)cc2)C1(C)C (stereo not given) the results were hDAT+cocaine -0.71, Cav3 T inh -0.67, PLAP activator 1.1, PostGolgi yeast 21 and PostGolgi ctrl 2.
`O=C(CCS(=O)(=O)c1cccc2nsnc12)NCc1ccccc1` gave hDAT+cocaine -8.2*, PostGolgi yeast -2 and PostGolgi ctrl -7.
`O=C(C[n+]1cc2ccccc2c2ccccc21)c1ccccc1` gave hDAT+cocaine -0.26, Cav3 T inh -0.16, PostGolgi yeast -1 and PostGolgi ctrl 33*.
`Cc1cc(C)cc(C(=O)O/N=C(\N)c2ccc(Br)cc2)c1` gave hDAT+cocaine 0.46, Cav3 T inh 0.18, PLAP activator 1.1, PostGolgi yeast 8 and PostGolgi ctrl 30*.
For CC1=NN(c2nc(-c3ccc(C)cc3)cs2)C(=O)C1N=Nc1ccc2ccccc2c1 (stereo not given) the results were hDAT+cocaine -0.99, Cav3 T inh -1.5, PLAP activator 0.7, PostGolgi yeast -4 and PostGolgi ctrl 4.
`COCCNC(=O)COc1ncnc2ccc(Br)cc12` gave hDAT+cocaine -0.91, Cav3 T inh 0.41, PLAP activator 1, PostGolgi yeast 6 and PostGolgi ctrl 10.
`Cc1cc(-n2c(SCCC#N)nnc2-c2cccnc2)ccc1Cl` gave hDAT+cocaine -0.16, Cav3 T inh 0.69, PLAP activator 0.9, PostGolgi yeast -1 and PostGolgi ctrl 1.
`O=C1CN(C(=O)COC(=O)CCSc2ccccc2Cl)c2ccccc2N1` gave hDAT+cocaine -0.97, Cav3 T inh 0.78, PLAP activator 0.8, PostGolgi yeast 8 and PostGolgi ctrl -3.
Screening CCC(C)S(=O)(=O)c1snnc1C (stereo not given) returned hDAT+cocaine -0.6, Cav3 T inh -0.036, PLAP activator 0.8, PostGolgi yeast 1 and PostGolgi ctrl -2.
C[C@H](N)c1nnc(SCC(=O)c2ccc(Cl)cc2)o1 was read as hDAT+cocaine -1.3, Cav3 T inh -0.033, PLAP activator 2.9*, PostGolgi yeast 5 and PostGolgi ctrl 3.
Screening CCOC(=O)CSCC(=O)Nc1c(C(=O)C2CC2)oc2ccccc12 returned hDAT+cocaine 0.0065 and Cav3 T inh -4.7*.
Screening Fc1ccc(COc2ccc(Br)cc2CNCc2ccncc2)cc1 returned hDAT+cocaine 0.72, Cav3 T inh -1.6, PLAP activator 1.3, PostGolgi yeast 103* and PostGolgi ctrl 94*.
`COc1ccccc1NC(=O)N(Cc1ccco1)Cc1cc2cc(C)cc(C)c2[nH]c1=O` gave hDAT+cocaine 2.2, Cav3 T inh -5.1*, PLAP activator 1.6, PostGolgi yeast -11 and PostGolgi ctrl 67*.
For CCN1c2ccccc2-c2nc3ccccc3n2C1c1ccccn1 (stereo not given) the results were hDAT+cocaine -1.3, Cav3 T inh -2.5, PLAP activator 1.1, PostGolgi yeast -9 and PostGolgi ctrl 40*.
Screening CCOc1ccc(N(Cc2cc3cc(OC)ccc3[nH]c2=O)C(=O)C2CCCO2)cc1 (stereo not given) returned hDAT+cocaine 0.24, Cav3 T inh -0.0054, PLAP activator 1.2, PostGolgi yeast 4 and PostGolgi ctrl 9.
`O=C(O)c1ccccc1C(=O)Nc1nccs1` gave hDAT+cocaine -1.4, Cav3 T inh 0.94, PLAP activator 1, PostGolgi yeast -18 and PostGolgi ctrl 30*.
`Cc1ccc(N2CCN(C(=O)c3ccccc3F)CC2)c(C)c1` gave hDAT+cocaine 0.41, Cav3 T inh -2.4, PLAP activator 1.4, PostGolgi yeast -1 and PostGolgi ctrl 42*.
O=C(Cn1nnc(-c2ccccc2Cl)n1)NCc1ccc2c(c1)OCO2 was read as hDAT+cocaine -0.73, Cav3 T inh -3.2, PLAP activator 0.9, PostGolgi yeast -5 and PostGolgi ctrl 5.
O=C(COn1nnc2ccc(Cl)cc21)NC12CC3CC(CC(C3)C1)C2 was read as hDAT+cocaine 0.17, Cav3 T inh -1.7, PLAP activator 0.6, PostGolgi yeast 6 and PostGolgi ctrl 52*.
For COc1cc(OC)c(C2=NOC(C(=O)NCc3ccc4c(c3)OCO4)C2)cc1Cl (stereo not given) the results were hDAT+cocaine 0.63, Cav3 T inh -2.3, PLAP activator 0.8, PostGolgi yeast 3 and PostGolgi ctrl 9.
For COc1cc(C(c2c(C)[nH][nH]c2=O)c2c(C)[nH][nH]c2=O)ccc1OCc1ccc([N+](=O)[O-])cc1 the results were hDAT+cocaine 0.014, Cav3 T inh 0.21, PLAP activator 2.6*, PostGolgi yeast 10 and PostGolgi ctrl -4.
`Cc1csc(NC(=O)C(CC(C)C)NS(=O)(=O)c2ccc3c(c2)oc(=O)n3C)n1` (stereo not given) gave hDAT+cocaine -1.5, PLAP activator 2.3*, PostGolgi yeast -2 and PostGolgi ctrl -7.
Screening CCOc1ccc(S(=O)(=O)n2nnc3ccccc32)cc1C(C)C returned hDAT+cocaine -0.031, Cav3 T inh -0.58, PLAP activator 1.2, PostGolgi yeast -5 and PostGolgi ctrl 0.
NS(=O)(=O)c1ccc(CCNc2ncnc3c2c(-c2ccccc2)cn3-c2ccc(F)cc2)cc1 was read as hDAT+cocaine 2.5, Cav3 T inh 1.4, PLAP activator 1.3, PostGolgi yeast 10 and PostGolgi ctrl 61*.
Cc1ccc2c(c1)cc(CN(Cc1ccco1)C(=O)COc1ccccc1)c1nnnn12 was read as hDAT+cocaine -0.22, Cav3 T inh -0.082, PLAP activator 1.6, PostGolgi yeast 5 and PostGolgi ctrl 42*.
COc1ccc(/C(O)=C/C(=O)C(=O)Nc2c(C)n(C)n(-c3ccccc3)c2=O)cc1 was read as hDAT+cocaine 0.017, Cav3 T inh -0.079, PLAP activator 1.1, PostGolgi yeast -2 and PostGolgi ctrl 10.
Screening CNC(=O)CSc1nc(N)c2c3c(sc2n1)CCC3 returned hDAT+cocaine -0.24, Cav3 T inh 0.14, PLAP activator 0.8, PostGolgi yeast 7 and PostGolgi ctrl 4.
Cc1ccc(C)c(NC(=S)NCc2cccn2C)c1 was read as PLAP activator 0.8, PostGolgi yeast -2 and PostGolgi ctrl 1.
`COc1ccc(N2CCN(C(=O)CCCSc3nc4ccccc4[nH]3)CC2)cc1` gave hDAT+cocaine 0.29, Cav3 T inh -0.36, PLAP activator 1.7, PostGolgi yeast 4 and PostGolgi ctrl 25.
`CCOCCn1c(SCCc2ccccc2)nc2c1c(=O)[nH]c(=O)n2C` gave hDAT+cocaine -0.0081, Cav3 T inh 1.3, PLAP activator 1.1, PostGolgi yeast -1 and PostGolgi ctrl 16.
`CCc1ccc(C(=O)/C=C/c2ccc([N+](=O)[O-])o2)cc1` gave hDAT+cocaine -0.67, Cav3 T inh -1.3, PLAP activator 0.9, PostGolgi yeast 63* and PostGolgi ctrl 10.
For COc1ccc(OCCn2cc(/C(N)=N/O)c3ccccc32)cc1 the results were hDAT+cocaine 1.4, Cav3 T inh -1.1, PLAP activator 0.8, PostGolgi yeast -3 and PostGolgi ctrl 1.
`c1ccc2c(-c3c[nH]c4ccccc34)c3ccccc3nc2c1` gave PLAP activator 0.8, PostGolgi yeast 1 and PostGolgi ctrl 50*.
